The results in this text go back to PubChem BioAssay (Tox21).

A number with no mark means an inactive call. Inconclusive results are not listed. Calls of active or inactive are those of the source. Unless noted, the call rests on the fitted dose curve; in most records, active means well fitted curve in the direction sought with a large enough effect in the repeat runs; inconclusive means weak or mixed curves; inactive means no such curve, though single readings can be large; an effect the other way counts as inactive or inconclusive.

Assay [1] has as its target Thyrotropin receptor (Homo sapiens) (UniProt P16473). The experiment in a line: qHTS assay to identify small molecule agonists of the thyroid stimulating hormone receptor (TSHR) signaling pathway (AID 1224843; calls by dose curve; further: nearly all actives have a fitted effect of over 45% in size; further: potency means the concentration at half of the fitted maximal effect). The method in brief: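 Steps: seed 800 TSHR-HEK293 cells per well; add test compound and hold 30 min at ambient temperature; dispense cAMP-d2 then anti-cAMP cryptate; incubate 1 h at ambient; measure fluorescence intensity.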

Assay [2] in a line: qHTS assay to identify small molecule agonists of the hypoxia (HIF-1) signaling pathway - cell viability counter screen (AID 1224844; calls by dose curve; further: nearly all actives have a fitted effect of over 50% in size). The method, boiled down:
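Luminescent ATP content (CellTiter-Glo, 30 min, room temperature) served as the viability measure in HRE-bla ME-180 cells exposed to compounds for 17 hrs in low-serum medium (0.5% dialyzed FBS).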
A general note: Quantitative high-throughput screening tests each substance at several concentrations.

Assay [3] in a line: qHTS assay to identify small molecule agonists of H2AX - cell viability counter screen (AID 1224847; calls by dose curve; further: top concentration of the series differs between compounds; nearly all actives have a fitted effect of over 30% in size). The method, boiled down:
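Cytotoxicity counter screen in wild-type CHO-K1 cells: a 3 hr compound treatment at 37C across 15 concentrations, followed by CellTiter-Glo luminescence to gauge viable cells.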

Assay [4] is described as follows: qHTS RealTime-Glo MT Cell Viability Assay in HepG2 cells - 24 hour (AID 1224867). Further: nearly all actives have a fitted effect of over 50% in size. The method, boiled down: (§1)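 HepG2 cells were seeded at 600 cells/well together with NanoLuc luciferase and a cell-permeant prosubstrate, preincubated 5 h at 37 C/5% CO2, then pin-dosed with compounds in DMSO. Nonlytic luminescence from viable cells was read at each time point.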
Assay [5] can be described thus: qHTS RealTime-Glo MT Cell Viability Assay in HEK293 cells - 32 hour (AID 1224868). Further: top concentration of the series differs between compounds; nearly all actives have a fitted effect of over 50% in size. The method in brief:
(§2)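 HEK293 cells were seeded at 600 cells/well together with NanoLuc luciferase and cell-permeant prosubstrate, preincubated 5 h at 37 C/5% CO2, then given compound in DMSO by pintool. Luminescence from viable-cell prosubstrate reduction was read repeatedly over 40 h.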

A short description of assay [6]: A CellTox Green Cytotoxicity Assay to monitor cytotoxicity in HEK293 cells - 0 hour (AID 1224869). Further: nearly all actives have a fitted effect of over 50% in size. The method, boiled down:
(§3)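 Each value comes from one timepoint of a single continuous run in which HEK293 cells with CellTox Green were exposed to compound for up to 40 h at 37 C, dye fluorescence rising with cell death.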

A short description of assay [7]: qHTS RealTime-Glo MT Cell Viability Assay in HepG2 cells - 40 hour (AID 1224870). Further: nearly all actives have a fitted effect of over 50% in size. The method, boiled down: (§4)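 HepG2 cells (600/well) mixed with RealTime-Glo MT reagent, settled 5 h at 37 C/5% CO2 before compound addition. Nonlytic NanoLuc luminescence from viable-cell prosubstrate reduction read repeatedly during 40 h treatment at 37 C.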
Assay [8] can be described thus: A CellTox Green Cytotoxicity Assay to monitor cytotoxicity in HEK293 cells - 40 hour (AID 1224871). Further: nearly all actives have a fitted effect of over 45% in size. Further: potency means the concentration at half of the fitted maximal effect. The method, boiled down:
as §3

The nature of assay [9]: qHTS RealTime-Glo MT Cell Viability Assay in HEK293 cells - 16 hour (AID 1224872). Further: nearly all actives have a fitted effect of over 50% in size. Further: potency means the concentration at half of the fitted maximal effect. The method, boiled down:
as §2

Assay [10] can be described thus: qHTS RealTime-Glo MT Cell Viability Assay in HepG2 cells - 8 hour (AID 1224873). Further: nearly all actives have a fitted effect of over 55% in size. The method in brief:
as §4

Assay [11] can be described thus: qHTS RealTime-Glo MT Cell Viability Assay in HEK293 cells - 40 hour (AID 1224874). Further: nearly all actives have a fitted effect of over 50% in size. Further: potency means the concentration at half of the fitted maximal effect. The conditions noted are these: RealTime-Glo luminescence; max response: hits give low values. The method, boiled down:
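qHTS format; HEK293 cells with NanoLuc/prosubstrate reagent, 37 C/5% CO2 for 5 h pre-dosing; compounds 23 nL in DMSO; luminescence at each time point reflects viable cells.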

Assay [12] is described as follows: A CellTox Green Cytotoxicity Assay to monitor cytotoxicity in HEK293 cells - 24 hour (AID 1224875). Further: nearly all actives have a fitted effect of over 45% in size. The method, boiled down:
as §3

A short description of assay [13]: qHTS RealTime-Glo MT Cell Viability Assay in HepG2 cells - 32 hour (AID 1224877). Further: nearly all actives have a fitted effect of over 55% in size. The method, boiled down:
as §1

Assay [14] is described as follows: A CellTox Green Cytotoxicity Assay to monitor cytotoxicity in HepG2 cells - 24 hour (AID 1224878). Further: nearly all actives have a fitted effect of over 45% in size. Further: potency means the concentration at half of the fitted maximal effect. The method in brief: (§5)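 Continuous culture of HepG2 cells with a membrane-impermeant DNA dye; rising fluorescence marks dead cells. Compound exposure lasted up to 40 h at 37 C, with reads every 8 h from 0 h.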
A short description of assay [15]: A CellTox Green Cytotoxicity Assay to monitor cytotoxicity in HepG2 cells - 40 hour (AID 1224879). Further: nearly all actives have a fitted effect of over 40% in size. Further: potency means the concentration at half of the fitted maximal effect. The method in brief: as §5
Assay [16] can be described thus: qHTS assay to identify small molecule agonists of the hypoxia (HIF-1) signaling pathway (AID 1224846; active means well fitted activation curve with a large enough effect in the signal ratio in the repeat runs, not every such curve was filed as active; the % refers to the signal ratio). The method in brief:
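Measured by blue/green FRET after loading CCF4-AM: beta-lactamase expressed from a hypoxia response element in ME-180 cells. Test agents were delivered in DMSO and left 17 hrs; cells had been plated 5 hrs earlier in low-serum (0.5% dialyzed FBS) medium.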

Assay [17] is described as follows: qHTS assay to identify small molecule agonists of H2AX (AID 1224845; active means well fitted activation curve with a large enough effect in the signal ratio in the repeat runs, not every such curve was filed as active; the % refers to the signal ratio). The method in brief: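 Wild-type CHO-K1 cells, plated overnight, exposed 3hr at 37C to 15 concentrations (0.76% DMSO final). Lysed, then HTRF anti-pH2AX (S139) cryptate and anti-H2AX-d2 antibodies, 24 hr room temperature; 665/620 nm emission read.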
Assay [18] can be described thus: qHTS assay to identify small molecule antagonists of the estrogen related receptor (ERR) signaling pathway from Tox21 library (AID 1224848). Further: nearly all actives have a fitted effect of over 50% in size. The method in brief: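 Luminescent reporter read-out (ONE-Glo) from NTP's ERR cell line after 18 h treatment at 37 C with DMSO-dissolved Tox21 compounds; cells pre-plated 6 h beforehand at 2,000 per well.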
Assay [19] can be described thus: qHTS assay to identify small molecule agonists of the estrogen related receptor (ERR) signaling pathway from Tox21 library (AID 1224849; calls by dose curve; further: nearly all actives have a fitted effect of over 15% in size). The following applies: ERR reporter cell line, ONE-Glo luciferase, 18 h; at 92.4 µM (top of the series) unless noted. The method in brief:
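We plated ERR reporter cells, waited 6 h, added compounds in DMSO by pin tool and incubated them 18 h at 37 C. ONE-Glo was then added and luminescence read after 30 min.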

The nature of assay [20]: A CellTox Green Cytotoxicity Assay to monitor cytotoxicity in HepG2 cells - 16 hour (AID 1224876). Further: nearly all actives have a fitted effect of over 45% in size. Further: potency means the concentration at half of the fitted maximal effect. The method, boiled down:
as §5
On the % scale 0 is the no-effect control and ±100 the full control effect.

Thyrotropin receptor (Homo sapiens), sequence (P16473 whole entry, looked up): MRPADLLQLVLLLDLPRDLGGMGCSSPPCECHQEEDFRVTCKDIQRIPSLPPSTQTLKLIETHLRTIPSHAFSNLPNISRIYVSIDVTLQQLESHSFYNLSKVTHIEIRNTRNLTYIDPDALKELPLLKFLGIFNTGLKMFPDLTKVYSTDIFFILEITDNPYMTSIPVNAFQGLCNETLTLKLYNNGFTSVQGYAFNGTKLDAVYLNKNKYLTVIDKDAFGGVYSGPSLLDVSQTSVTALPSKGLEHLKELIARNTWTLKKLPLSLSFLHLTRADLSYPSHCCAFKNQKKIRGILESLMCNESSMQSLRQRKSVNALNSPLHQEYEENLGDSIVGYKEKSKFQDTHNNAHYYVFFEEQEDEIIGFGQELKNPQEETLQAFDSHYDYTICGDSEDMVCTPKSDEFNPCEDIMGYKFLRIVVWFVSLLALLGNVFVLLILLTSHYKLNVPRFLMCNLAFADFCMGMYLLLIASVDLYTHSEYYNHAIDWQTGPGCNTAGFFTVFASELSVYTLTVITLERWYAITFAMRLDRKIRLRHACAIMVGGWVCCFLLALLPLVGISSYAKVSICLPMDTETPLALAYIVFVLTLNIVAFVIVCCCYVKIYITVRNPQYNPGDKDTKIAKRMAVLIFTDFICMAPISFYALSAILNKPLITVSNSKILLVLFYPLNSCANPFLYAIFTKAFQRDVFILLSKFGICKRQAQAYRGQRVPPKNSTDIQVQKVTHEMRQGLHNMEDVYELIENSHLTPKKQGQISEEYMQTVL

Regarding `COc1cc(OC)c2ccc(=O)oc2c1`, the Potency result in assay [1], in assay [2], in assay [3], in assay [4], in [5] and in assay [6] was “inactive” throughout. Besides, the Potency result in assay [7], in [8], in assay [9], in [10], in assay [12] and in assay [13] was “inactive” throughout. Moreover, the Potency entry in [14] and in assay [15] was “inactive” in each case. In addition, the max response in assay [11] is -23.1%.

On to `CCCCC[C@H](O)/C=C/[C@H]1[C@H](O)CC(=O)[C@@H]1C/C=C\CCCC(=O)O`, for which the Potency in assay [1] is 0.0266 µM (active). In addition, the Potency result in [2], in assay [3], in assay [5], in assay [6], in assay [7] and in assay [8] was “inactive” throughout. Further, the Potency result in assay [9], in assay [10], in assay [12], in assay [13], in assay [14] and in assay [15] was “inactive” throughout. For the same molecule, the outcome in [16] was inactive. Besides, the max response in [11] was 19.7%.

`CC(=O)OCC(C)C`: the Potency entry in [2], in assay [17], in [3], in [4], in assay [5] and in assay [6] was “inactive” throughout. The Potency entry in assay [7], in assay [8], in assay [9], in [10], in assay [12] and in assay [13] was “inactive” each time. In addition, the Potency result in [14] and in assay [15] was “inactive” each time. Also, the result in [16] was inactive. Also, the max response in [11] was 1.5%.

In the case of `CCCCCCCCCCCC(=O)OCC(O)CO` (stereo not drawn), the Potency result in assay [2], in assay [17], in assay [3], in [18], in assay [4] and in [5] was “inactive” each time. Further, the Potency entry in assay [6], in [8], in assay [9], in assay [10], in assay [12] and in [20] was “inactive” in each case. For the same molecule, the Potency result in assay [13], in [14] and in [15] was “inactive” each time. For the same molecule, the molecule was called inactive in [16]. In assay [19], the activity change, positive = activation is 2.33%. The max response in assay [11] was 6.6%.

Turning to `O=C(O)c1cc(Cl)cc(Cl)c1O`, the Potency entry in assay [1], in assay [18], in [4], in assay [5], in assay [6] and in assay [8] was “inactive” each time. Besides, the Potency result in [9], in assay [10], in assay [12], in [20], in assay [13] and in assay [14] was “inactive” in each case. In [15], the Potency entry was “inactive”. For the same molecule, in [11], the max response is -0.228%.

With `O=C(/C=C/c1ccc([N+](=O)[O-])cc1)c1ccccc1`, the Potency entry in assay [1], in assay [3], in assay [6] and in assay [10] was “inactive” each time. The Potency in assay [8] was 17.4 µM (active); in [9], 24.6 µM (active); in [11], 24.6 µM (active); in assay [20], 21.9 µM (active); in assay [14], 21.9 µM (active); in assay [15], 21.9 µM (active).

As to `COC(CC(C)CCCC(C)(C)O)OC` (stereo not drawn), the Potency result in [1], in assay [4], in assay [5], in assay [6], in assay [7] and in [8] was “inactive” in each case. For the same molecule, the Potency result in [9], in assay [10], in assay [12], in assay [13], in assay [14] and in [15] was “inactive” in each case. The call in assay [16] was inactive. Besides, the max response in [11] was 1.35%.

As for `CCCCCCCC/C=C/C(=O)O`, the Potency result in [2], in assay [17], in assay [3], in assay [4], in assay [5] and in assay [6] was “inactive” in each case. The Potency result in assay [7], in assay [9], in assay [10], in assay [12], in [20] and in assay [13] was “inactive” throughout. Moreover, the Potency entry in assay [14] and in assay [15] was “inactive” in each case. Moreover, the outcome in assay [16] was inactive. Besides, the max response in assay [11] is 8.87%.

For `Oc1cccc2[nH]ccc12`, the Potency result in assay [1], in assay [3], in assay [4], in [6], in assay [7] and in assay [8] was “inactive” each time. Besides, the Potency entry in [9], in assay [10], in assay [12], in [20], in [13] and in [14] was “inactive” throughout. Moreover, the Potency result in assay [15] is “inactive”. Moreover, the result in [16] was inactive. In addition, in [11], the max response was 12.2%.
